Screening results (PubChem BioAssay)
A selection: hits, their analogues and other compounds. The true share with any hit is near 7.8%.
VACV mCherry inh = qHTS for Stage-Specific Inhibitors of Vaccinia Orthopoxvirus: mCherry Reporter Primary qHTS. Vaccinia virus mCherry reporter infection, fluorescence. Potency, µM (titrated, usually from 36.5 µM), for inactives: at the top dose activity change, negative = inhibition, most hits filed as inhibitors. hit rate 0.63% among 310,000; calls by dose curve; tested in A549 cells; note: potency is the fitted concentration of half-maximal effect; nearly all actives have a fitted effect of over 35% in size
VACV Venus inh = qHTS for Stage-Specific Inhibitors of Vaccinia Orthopoxvirus: Venus Reporter Primary qHTS; hit rate 0.46% among 330,000; Potency, µM (highest dose often 36.5 µM), without a hit: top-dose activity change, negative = inhibition, most hits filed as inhibitors; Vaccinia virus Venus reporter expression, fluorescence; calls by dose curve; tested in A549 cells; note: potency is the fitted concentration of half-maximal effect; nearly all actives have a fitted effect of over 30% in size
HCMV inh = qHTS Assay for inhibitors of the human cytomegalovirus (HCMV); activity change, negative = inhibition, % at 57.5 µM; AID 1259415, 2018; hit rate 4.5% among 410,000; HFF cells, HCMV-luciferase reporter, 72 h; active compounds read low; in the data active = activity change below about -60%; inconclusive = no clear call, values can overlap the other calls; inactive = above about -39%
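Cell-based, HFFs, 1000 cells/well, 16 h 37C; cpds in DMSO + HCMV-luc, MOI 1 PFU/cell; 72 h 37C; OneGlo luminescence after 5 min RT; norm. to buffer vs Salinomycin 10uM.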
LASV entry inh = qHTS for Inhibitors of binding or entry into cells for Lassa Virus | hit rate 1.2% among 300,000 | Lassa virus pseudotype entry inhibition, cell reporter | Potency, µM (series often up to 37.9 µM), inactives show at the highest dose activity change, negative = inhibition, actives largely listed as inhibitors; calls by dose curve; tested in HEK293 cells; note: potency is the fitted concentration of half-maximal effect; nearly all actives have a fitted effect of over 50% in size
HCV inh = qHTS Assay for Inhibitors of Hepatitis C Virus (HCV); Huh7.5.1 HCVcc-Cre infection, luciferase reporter, 44 h; Potency, µM (doses to about 41.8 µM), inactives show at the highest dose activity change, negative = inhibition, actives largely listed as inhibitors; hit rate 3.4% among 340,000; AID 651820, 2012; active = well fitted inhibition curve with a large enough effect; inconclusive = small, poorly fitted or top-dose-only effect, or another doubt; inactive = no such curve, though single readings can be large or run the other way; note: potency is the fitted concentration of half-maximal effect
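Infectious HCVcc-Cre (~0.5 moi) was added to cells just after compound, with cells seeded 4 h earlier at 1,000 per well. Luciferase activity after 44 h culture reported infection; substrate was incubated 15 min at room temperature before reading.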
Marburg entry inh = qHTS for inhibitors of binding or entry into cells for Marburg Virus | Marburg virus pseudotyped entry inhibition, cell reporter | Potency, µM (top dose mostly 37.8 µM), inactives show at the top dose activity change, negative = inhibition, usual class: inhibitors | hit rate 1.8% among 300,000 | AID 540276, 2011; calls by dose curve; tested in HEK293 cells; note: potency is the fitted concentration of half-maximal effect
Active calls of the source: *; i = inactive; ? = inconclusive; · = no result shown; ! = not active in a repeat; [ ] = dose if it differs, or a comment. % is set by controls: 0 for no effect and ±100 for the full control effect.

SMILES	VACV mCherry inh	VACV Venus inh	HCMV inh	LASV entry inh	HCV inh	Marburg entry inh
O=C(Nc1ccccc1F)c1nc(SCc2ccc(F)cc2)ncc1Cl	-11%	-5%	?	21%[46.1 µM]	·	19%[46.1 µM]
CCC(=O)Nc1ccc(CC)cc1-c1nc2ccccc2n(CC(=O)c2ccc(OC)cc2)c1=O	-17%	-12%	-7	11%[46.1 µM]	·	22%[46.1 µM]
O=C1c2ccccc2C(c2nc3ccccc3[nH]2)N1c1ccccn1 (stereo unspecified)	14%	-1%	27	·	·	·
Cc1ccc(C(C(=O)Nc2ccc3c(c2)OCO3)N(C)C(=O)Cc2c[nH]c3ccccc23)cc1 (stereo unspecified)	?	?	-30	?	-13%	10µM*
Cc1nn(-c2nc3ccccc3[nH]2)c(=O)c2ccccc12	i	-20%	-91*	?	14%	?
COc1cc2nc(N3CCCN(C)CC3)nc(NC3CCNCC3)c2cc1OC	-3%	-13%	·	·	·	·
Cc1ccc(C(=O)N2CCC(C(=O)c3c(C)cc(C)cc3C)CC2)cc1	·	·	·	·	11µM*	·
O=C(Nc1cccc(S(=O)(=O)N2CCCCC2)c1)[C@@H]1CCCN1S(=O)(=O)c1ccccc1C(F)(F)F	·	·	-23	·	14µM*	·
O=C(NCc1cccc(Cl)c1)C1CCN(c2nn3cc(-c4ccc(F)cc4)nc3s2)CC1	-26%	?	16	24%[46.1 µM]	·	·
O=C(Nc1cccc(NC(=O)c2ccc(-c3cccc(Br)c3)o2)c1)c1ccco1	-3%	-15%	-14	-27%	3.5µM*	?
C[C@H]1CN(c2ccccc2)C(=O)[C@H]1CC(=O)Nc1ccc(Br)cc1	·	·	·	-4%[46.1 µM]	·	·
Cc1ccc(CNC(=O)CCCn2c(=O)c3ccccc3n(CC(=O)Nc3ccc(C)cc3)c2=O)cc1	-14%	-12%	11	-4%[46.1 µM]	·	-4%[46.1 µM]
Cc1ccc(C)c(CNC(=O)c2ccc3c(c2)nc2n3CCOC2)c1	-7%	3%	10	?	·	·
O=C(CSc1nc2ccccc2[nH]1)Nc1c(F)cccc1F	-19%	-18%	-85*	?	?	-25%[46.1 µM]
CN1CCN(C2Cc3ccccc3Sc3ccc(Cl)cc32)CC1 (stereo unspecified)	?	-29%	-11	10µM*	?	16µM*
Cc1c(C(=O)c2no[n+]([O-])c2C(=O)c2cnn(C)c2C)cnn1C	-16%[1.46 µM]	-13%	-107*	2%	?	-2%
O=C(NCC1CCN(Cc2ccc(Cl)cc2)CC1)C1CCCN(c2ncnc3c2nc2n3CCCCC2)C1 (stereo unspecified)	·	·	-79*	·	?	·
Cc1cc[n+](CC(=O)c2ccc(F)cc2)cc1	-16%	-8%	·	·	·	·
COc1ccc(C(C(=O)NC2CCCC2)N(Cc2ccccc2)C(=O)c2nsc(Cl)c2Cl)cc1 (stereo unspecified)	-26%	?	8	?	?	?
CCOC(=O)c1ccccc1NC(=O)CSc1nnc(CC)n2c1cc1occc12	5%	1%	-22	19%[46.1 µM]	·	·
COc1ccc(NS(=O)(=O)c2ccc(C)c(C(=O)NC3CCN(Cc4ccccc4)CC3)c2)cc1	-10%	-24%	?	-22%	·	?
Cc1cc(C)c(S(=O)(=O)Nc2ccccc2-c2ccccc2)c(C)c1	-12%	-18%	-79*	?	?	?
COc1ccccc1NS(=O)(=O)c1cccc(NS(=O)(=O)c2ccc(Cl)c(C(=O)O)c2)c1	-8%	-7%	62	3%	7%	?
O=C(NC(CSSCC(NC(=O)c1ccccc1)C(=O)O)C(=O)O)c1ccccc1 (stereo unspecified)	-3%	0%	-18	·	1.6µM*	·
CC(=O)OCCN(C)c1cc(SC(C)C)c2nonc2c1[N+](=O)[O-]	i	-7%	?	2%	15%	-2%
SMILES	VACV mCherry inh	VACV Venus inh	HCMV inh	LASV entry inh	HCV inh	Marburg entry inh
CCOc1cc(/C=C/c2cc(C(F)(F)F)[nH]c(=O)n2)ccc1O	?	-23%	-98*	?	-10%	?
CC(=O)Nc1ccc(/C=C/c2nc3ccccc3o2)cc1	·	·	-24	·	?	·
CCn1c(/N=C/c2ccccc2NS(=O)(=O)c2ccc(C)cc2)nc2ccccc21	i	-11%	·	11µM*	31%	?
COc1cc(C(=O)Nc2nc3ccccc3[nH]2)ccc1OC(F)F	-7%	-24%	-14	?	8.9µM*	?
O=C(NC1CC(=O)N(c2ccccc2)C1)c1cc2ccccc2o1 (stereo unspecified)	-1%[7.34 µM]	-1%[7.34 µM]	?	-1%[46.1 µM]	·	·
Cn1c(-c2ccc(F)cc2)cnc1NCc1ccccc1	·	·	-1	9%	-2%	23µM*
Cn1cc(CN2CCC(C(=O)Nc3ccc(Oc4ccccc4F)cc3)CC2)cn1	·	·	?	·	11µM*	·
Cc1ccc(C(=O)c2c3ccc([N+](=O)[O-])cc3[n+]([O-])n2CCC(N)=O)cc1	?	?	-20	·	13µM*	·
CN1CCCN(C(=O)/C=C/c2ccc(Cl)cc2Cl)CC1	i	-9%	-62*	·	?	·
CCOC(=O)C(=O)N1CCC(Cc2ccccc2)CC1	-20%	-15%	-32	7%	1%	16%[46.1 µM]
O=C(CCl)Nc1cccc(S(=O)(=O)N2CCCCCC2)c1	?	?	-97*	7.9µM*	?	?
Cc1[nH]c2ccccc2c1/C=N/NC(=O)c1cccc(Br)c1	-21%	-8%	·	-19%[46.1 µM]	-23%	3%[46.1 µM]
COc1ccc(NC(=O)CN(c2ccccc2F)S(=O)(=O)c2ccc(C)cc2)c(OC)c1	·	·	-31	·	11µM*	·
O=[N+]([O-])c1ccc(N2CCN(c3ccccc3F)CC2)nc1	-12%	4%	1	23%	-5%	14%
CCc1cccc(C)c1Nc1c(-c2cccs2)nc2ncccn12	-4%	-8%	7	-31%[46.1 µM]	·	-10%[46.1 µM]
COc1ccc(C(=O)N/N=C/C(Br)=C/c2ccccc2)cc1	-27%	-13%	-65*	6%	?	-2%
COc1cc2ncnc(NCc3ccc(C)o3)c2cc1OC	·	·	0	·	-14%	·
COc1cc(OC)cc(-c2nc3ccccc3c(=O)n2OC(=O)c2ccccc2C)c1	-19%	?	-34	11µM*	6%	?
Cc1ccc2ncc3c(-c4ccccc4)nn(CC(=O)NC4CCCCC4)c3c2c1	-8%	-2%	10	2%[46.1 µM]	·	·
